# eIF4H inh – inhibitors of RNA binding by human eIF4H; Q15056; eIF4H fluorescence polarization binding assay; inhibition, % at 35 µM; 290,000 tested, 0.94% active;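 further: calls also rest on retests at 20 µM and on dose response follow-up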
# SUMO HTRF inh – blocks human SUMOylation mediated by UBC9. HTRF SUMOylation assay, SAE1/SAE2 + UBC9, in vitro. 290,000 tested, 0.36% active. inhibition, % at 35 µM; in the data active means inhibition above about 50%, passing the limit was not always enough
# Target sequence (P63279 whole entry, looked up): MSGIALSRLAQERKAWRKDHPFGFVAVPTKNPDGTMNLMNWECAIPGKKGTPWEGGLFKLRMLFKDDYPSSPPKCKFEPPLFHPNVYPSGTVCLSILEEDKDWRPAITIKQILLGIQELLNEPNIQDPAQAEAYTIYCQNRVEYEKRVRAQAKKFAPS
# PABP FP inh – PABP-poly(A) binding inhibition; PABP-poly(A) RNA binding, fluorescence polarization; inhibition, % at 35 µM; 290,000 tested, 1% active; AID 2014;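 further: calls also rest on retests at 20 µM and on dose response follow-up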
# MLLE-PAM2 inh – inhibitors of microRNA-mediated deadenylation, human PABP1 MLLE binding; GST-MLLE / FITC-PAM2 fluorescence polarization; inhibition, % at 20 µM; 360,000 tested, 0.36% active; AID 588489; in the data active means inhibition above about 35%, passing the limit was not always enough;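 further: plate controls were DMSO wells with GST-MLLE for no effect and wells lacking GST-MLLE protein for full effect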
# Efflux pump inh – blocks antifungal efflux pumps in multiplex yeast assay | S. cerevisiae Candida pump triplex, Nile Red efflux | inhibition, % at 10 µM | 330,000 tested, 0.44% active | AID 485275;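 active means plate passing quality check with inhibition over a set limit, or well fluorescence over plate mean plus 4 SD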;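 further: Nile Red retained in pooled yeast measured as flow cytometry median fluorescence; 0% = buffer negative control and 100% = Enniatin B positive control; higher means more Nile Red kept so more efflux inhibition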
# ALR inh – blocks human ALR sulfhydryl oxidase activity. P55789. purified ALR, DTT oxidation, H2O2 HRP-luminol luminescence. inhibition, % (concentration not given with the values). 290,000 tested, 3.8% active;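 active means mean replicate inhibition above about 79%, with every replicate also reaching it, limit read from the data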
# Numbers without * were called inactive; ? = inconclusive; · = not tested or not shown. Compounds with a hit are over-represented: about 4.7% of the library has one in this group of screens. Unless noted, how the calls were made is not given here.
SMILES,eIF4H inh,SUMO HTRF inh,PABP FP inh,MLLE-PAM2 inh,Efflux pump inh,ALR inh
COc1ccc(CC2(C)OC(c3ccc(C)c([N+](=O)[O-])c3)=NN2C(C)=O)cc1 (configuration not stated),-14,-8,-5,1,0,0
O=C(NCCN1CCN(c2ccc([N+](=O)[O-])cc2)CC1)NCc1ccccc1,-7,18,-9,0,0,-15
Cc1cc(O)c(CN(C)C)c2c1C(=O)/C(=C/c1ccco1)O2,94*,18,71*,22,0,-10
O=C(Nc1ccc(C(=O)NCCCN2CCN(c3ccccc3)CC2)cc1)C1=CSCCO1,-11,-1,0,2,0,9
O=[N+]([O-])c1ccc(O)c(/C=N/Nc2nc3ccccc3[nH]2)c1,8,-110,-2,-61,0,89*
CCN1CCN(Cc2ccc(NC(=O)Nc3ccccc3)cc2)CC1,-12,22,-16,6,0,60
O=C(CSc1c2c(nc3cc(Cl)ccc13)CCCC2)NCc1ccco1,8,1,5,17,0,·
CCCCc1cc(=O)oc2c(CN(C)C)c(O)ccc12,1,36,-8,8,0,94*
O=C(NCc1cccs1)C1CCN(S(=O)(=O)c2cccc3cccnc23)CC1,-6,11,-4,-5,0,95*
O=C(O)c1cccc(Cn2c(Cl)c(/C=N/Nc3ccccc3)sc2=O)c1,-3,29,-3,-163,0,100*
CCS(=O)(=O)C1=NN2C(=N)/C(=C\c3ccc(SCc4ccco4)o3)C(=O)N=C2S1,?,62*,-2,-120,·,·
CCOC(=O)c1c(N2C(=O)Nc3ccccc3N2O)sc2c1CCCC2,7,13,14,9,0,93*
CC(C)c1ccc(C2CC(=O)c3cnc(NC(=O)c4ccco4)nc3C2)cc1 (configuration not stated),-8,-1,-2,11,0,2
O=C1CC(c2ccccc2)Cc2nc3nc(C(F)(F)F)nn3cc21 (configuration not stated),92*,47,102*,14,0,-4
CCCCc1c(O)nc(SCC(=O)Nc2cccc3ccccc23)n(-c2ccccc2OC)c1=O,-3,12,7,41*,0,69
COc1ccc(/C=C\c2nc(O)c([N+](=O)[O-])c(=O)[nH]2)cc1O,2,-4,14,7,0,62
CC(=O)Nc1ccc(NC(=O)CSc2nnc(-c3ccco3)o2)cc1,-9,8,-16,15,0,39
CCCCSC(=S)NC1CCS(=O)(=O)C1 (configuration not stated),-1,-9,7,11,0,-9
O=Cc1ccc(-c2cccs2)s1,·,·,·,-5,·,·
CCOC(=O)c1c(NC(=O)c2ccccc2C(=O)O)sc2c1CCCC2,-10,18,1,5,0,·
Cc1cccc(N2CCN(C(=O)c3ccc4nc(-c5ccco5)c(-c5ccco5)nc4c3)CC2C)c1 (configuration not stated),93*,45,79*,12,0,-7
CCOC(=O)N1CCN(C(=O)CSCC(=O)Nc2nc(-c3ccc(OC)cc3)cs2)CC1,11,13,-2,10,0,99*
Cc1ccccc1NC(=O)CSc1nc2ccccc2c(=O)n1C,3,2,-8,-13,0,-8
O=C(O)c1ccc(S(=O)(=O)NCC2CCCO2)cc1 (configuration not stated),4,17,4,15,0,-8
O=C(O)C1Cc2ccccc2CN1S(=O)(=O)c1ccccc1 (configuration not stated),20,10,12,-14,0,-2
O=C(NC1=NCCS1)c1sc2cc(F)ccc2c1Cl,-7,0,13,-8,0,99*
Cc1ccc(C2=NN(S(=O)(=O)c3ccccc3)C(c3ccco3)C2)cc1 (configuration not stated),·,·,·,2,0,·
CC(C)n1c(=O)c2ccccc2n1Cc1cn(Cc2ccccc2)nn1,·,·,·,-3,·,·
Nc1c(C(=O)Nc2ccccc2)sc2nc(-c3ccco3)ccc12,75*,58*,76*,-16,0,-10

# Screens (PubChem BioAssay)
